This is an account of results in PubChem BioAssay.

Active and inactive are the calls of the source. Unless noted, how the calls were made is not given here.

A short description of assay [1]: compounds binding Alexa647 anti-His antibody – biochemical, small-molecule microarray, 635 nm fluorescence, artefact control for SMM control protein annotation, primary screen (AID 1128).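 Further: score merges feature fluorescence with signal-to-noise for each printed compound spot.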 As to conditions: higher = more signal.
In assay [2] the test system is Human papillomavirus type 1a E7 protein (residues 1-88). Put plainly: HPV1a E7 small-molecule binders, primary screen, biochemical, small-molecule microarray, residues 1-88, 635 nm (AID 1129). Conditions: small-molecule microarray binding, fluorescence 635 nm; higher = more signal.
For assay [3], the target named is Focal adhesion kinase 1 (Homo sapiens) (UniProt Q05397). Description: PTK2 protein binding on printed compound slides – biochemical, small-molecule microarray, 635/667 nm fluorescence, BSA, DTT, primary screen (AID 1130).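 Further: composite of spot emission at 667 nm and signal to noise over triplicate slides.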 As to conditions: 635 nm fluorescence, higher = more signal.
Assay [4] has as its system Fibrinogen (Alexa647-labelled). Description: Alexa647-fibrinogen binding to printed small molecules – biochemical, small-molecule microarray, 635/667 nm fluorescence, artefact control for SMM control-protein annotation, profiling panel (AID 1131).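 Further: z-score merges 667 nm fluorescence with per-spot signal-to-noise over triplicate slides.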 Conditions: fibrinogen-A647 binding fluorescence, higher = more signal.
Assay [5] has as its target Follistatin (Homo sapiens) (UniProt P19883). Put plainly: FST protein binding to printed compounds – biochemical, small-molecule microarray, 635/667 nm fluorescence, primary screen (AID 1132). Conditions: 635 nm fluorescence, higher = more signal.
Assay [6] concerns the target Fibroblast growth factor 2 (Homo sapiens) (UniProt P09038). Description: basic fibroblast growth factor binding to printed compounds – biochemical, small-molecule microarray, 635/667 nm fluorescence, primary screen (AID 1133). As to conditions: FGF2, fluorescence 635/667, higher = more signal.
Assay [7] is described as follows: JC-1 mitochondrial potential readout, lung cancer cells – cell-based, A549, JC-1 fluorescence, basal, 24 h, 100 nL, profiling panel (AID 1138).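 Further: A549 lung adenocarcinoma cells under basal conditions with no added stimulus; test concentration not given here.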 As to conditions: higher = more signal.
For the next assay, the system named is Lefty1. Description: Lefty1 protein binding to printed compounds – biochemical, small-molecule microarray, 635/667 nm fluorescence, primary screen (AID 1139). As to conditions: fluorescence 635/667, higher = more signal.
Assay [8] deals with wheat germ agglutinin (Triticum aestivum), Alexa647-labelled. Description: Alexa647-WGA lectin binding to printed small molecules – biochemical, small-molecule microarray, 635/667 nm fluorescence, artefact control for SMM control-protein annotation, profiling panel (AID 1140).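 Further: score merges 667 nm feature emission with signal to noise over triplicate slides.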 Conditions: WGA-A647 binding, 635 nm fluorescence, higher = more signal.
Assay [9] deals with Luciferin 4-monooxygenase (Photinus pyralis) (UniProt P08659). Description: inhibition of purified Photinus pyralis luciferase – biochemical, luminescence, purified enzyme, 2006 set, primary screen (AID 1141).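 Further: cell-free assay with purified firefly luciferase at 100 ng per well in PBS; test concentration not given here.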 As to conditions: purified firefly luciferase, SteadyGlo luminescence, 30 min; higher = more signal, called active from +8 up or from −8 down.
Assay [10] deals with Wnt5a (protein binding on small-molecule microarray). Put plainly: small molecules binding Wnt5a protein – biophysical, small-molecule microarray, 635/667 nm fluorescence, primary screen (AID 1142).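 Further: fluorescence read at 667 nm with signal to noise per printed feature.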 Conditions: 635 nm fluorescence, higher = more signal.
Assay [11] can be described thus: ATP-based viability of Huh7 replicon cells – cell-based, CellTiter-Glo luminescence, basal, 48 h, cytotoxicity control for HCV replication inhibitor project, primary screen (AID 1143).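 Further: Huh7 hepatoma cells carrying a hepatitis C replication reporter with no stimulus; test concentration not given here.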 Conditions: higher = more signal, called active from +8 up or from −8 down. (In antiviral work, replicon cells carry a viral genome segment that copies itself.)
A short description of assay [12]: Pseudomonas biofilm growth suppression – PAO1 strain, BacTiter-Glo luminescence, LB-PBS, primary screen (AID 1144). As to conditions: P. aeruginosa PAO1 biofilm, 12 h, higher = more signal.
Assay [13] can be described thus: basal CRE-LacZ reporter activity in PC12 – cell-based, unstimulated, primary screen (AID 1145). Conditions: no forskolin, luminescence, 4.5 h, higher = more signal, called active from +8 up or from −8 down.
Assay [14] can be described thus: forskolin-driven CRE-LacZ activity in PC12 – cell-based, CRE-LacZ reporter, forskolin-stimulated, primary screen (AID 1146).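 Further: PC12 cells with 6xCRE LacZ reporter stimulated by forskolin 10 µM; beta-galactosidase reporter signal reflecting CREB driven transcription.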 As to conditions: luminescence, 4.5 h, higher = more signal, called active from +8 up or from −8 down.
Assay [15] addresses Streptavidin (Streptomyces avidinii) (UniProt P22629). Description: compounds binding control protein streptavidin – biophysical, small-molecule microarray, 635/667 nm fluorescence, artefact control for SMM compound annotation, primary screen (AID 1147).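 Further: signal reflects streptavidin binding to arrayed compounds as a control protein.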 Conditions: higher = more signal.
Assay [16] can be described thus: probe aInhba binding on compound microarray – biochemical, small-molecule microarray, 635/667 nm fluorescence, primary screen (AID 1148).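 Further: score merges 667nm spot fluorescence with signal-to-noise for antibody binding to printed compounds.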 Conditions: higher = more signal.
The target of assay [17] is Torsin-1A (Homo sapiens) (UniProt O14656). Description: TOR1A wild-type binding on microarray – cell lysate, small-molecule microarray, lysate, 635/667 nm, primary screen (AID 1149). Conditions: COS7 hTOR1A-WT lysate, 635 nm fluorescence, higher = more signal.
The target is the same in assay [18]. Put plainly: torsin A mutant lysate binding on microarrays – cell lysate, small-molecule microarray, COS7 lysate, 635/667 nm fluorescence, primary screen (AID 1150).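 Further: score pools 667 nm emission and signal to noise measuring lysate protein binding.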 Conditions: COS7 hTOR1A mutant lysate, 635 nm fluorescence, higher = more signal.
Assay [19] deals with Sonic hedgehog protein (Shh). Put plainly: Sonic hedgehog microarray binding compounds – biochemical, small-molecule microarray, 635/667 nm fluorescence, primary screen (AID 1151).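 Further: Shh protein binding to compounds spotted on small-molecule microarray slides; score combines spot fluorescence intensity with signal-to-noise across triplicate slides.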 Conditions: 635 nm fluorescence, higher = more signal.

Follistatin (Homo sapiens), sequence (P19883 whole entry, looked up): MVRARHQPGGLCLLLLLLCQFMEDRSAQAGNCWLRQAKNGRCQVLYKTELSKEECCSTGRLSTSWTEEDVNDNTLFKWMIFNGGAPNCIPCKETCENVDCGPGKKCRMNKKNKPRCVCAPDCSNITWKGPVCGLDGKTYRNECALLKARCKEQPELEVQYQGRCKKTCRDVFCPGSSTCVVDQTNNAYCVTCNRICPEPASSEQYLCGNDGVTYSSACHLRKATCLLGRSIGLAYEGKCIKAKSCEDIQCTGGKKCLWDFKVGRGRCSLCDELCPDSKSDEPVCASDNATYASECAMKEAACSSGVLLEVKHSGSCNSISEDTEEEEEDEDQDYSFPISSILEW
Streptavidin (Streptomyces avidinii), sequence (P22629 whole entry, looked up): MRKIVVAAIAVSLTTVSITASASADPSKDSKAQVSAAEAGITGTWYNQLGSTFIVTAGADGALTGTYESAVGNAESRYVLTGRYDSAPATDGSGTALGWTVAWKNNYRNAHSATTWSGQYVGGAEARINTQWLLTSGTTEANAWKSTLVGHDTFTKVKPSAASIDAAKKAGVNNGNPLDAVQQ
Focal adhesion kinase 1 (Homo sapiens), sequence (Q05397 whole entry, looked up): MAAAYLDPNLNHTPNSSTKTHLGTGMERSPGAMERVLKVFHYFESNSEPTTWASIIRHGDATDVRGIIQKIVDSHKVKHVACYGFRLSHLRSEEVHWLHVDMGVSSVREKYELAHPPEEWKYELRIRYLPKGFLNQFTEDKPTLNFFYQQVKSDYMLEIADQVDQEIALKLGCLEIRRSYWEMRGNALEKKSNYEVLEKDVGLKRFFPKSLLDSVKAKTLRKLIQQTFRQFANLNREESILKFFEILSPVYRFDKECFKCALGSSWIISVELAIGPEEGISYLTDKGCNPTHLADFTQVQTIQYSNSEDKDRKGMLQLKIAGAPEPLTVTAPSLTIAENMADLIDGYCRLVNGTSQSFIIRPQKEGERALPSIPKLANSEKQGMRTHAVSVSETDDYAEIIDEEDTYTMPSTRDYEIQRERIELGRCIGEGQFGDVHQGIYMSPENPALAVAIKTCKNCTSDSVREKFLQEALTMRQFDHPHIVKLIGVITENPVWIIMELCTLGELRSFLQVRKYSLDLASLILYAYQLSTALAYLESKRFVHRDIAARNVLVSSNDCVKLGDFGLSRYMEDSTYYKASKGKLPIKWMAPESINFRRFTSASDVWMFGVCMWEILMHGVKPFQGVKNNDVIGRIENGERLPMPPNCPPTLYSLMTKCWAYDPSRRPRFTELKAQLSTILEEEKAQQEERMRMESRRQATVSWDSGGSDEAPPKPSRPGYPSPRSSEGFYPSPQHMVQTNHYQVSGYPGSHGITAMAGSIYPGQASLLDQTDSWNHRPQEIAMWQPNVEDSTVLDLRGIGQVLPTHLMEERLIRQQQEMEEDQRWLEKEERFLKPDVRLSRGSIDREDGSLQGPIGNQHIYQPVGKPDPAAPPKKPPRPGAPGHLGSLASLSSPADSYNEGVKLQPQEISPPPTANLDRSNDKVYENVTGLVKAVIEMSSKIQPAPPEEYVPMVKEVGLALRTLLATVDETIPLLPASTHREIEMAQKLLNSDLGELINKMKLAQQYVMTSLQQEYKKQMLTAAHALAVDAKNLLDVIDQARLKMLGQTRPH
Torsin-1A (Homo sapiens), sequence (O14656 whole entry, looked up): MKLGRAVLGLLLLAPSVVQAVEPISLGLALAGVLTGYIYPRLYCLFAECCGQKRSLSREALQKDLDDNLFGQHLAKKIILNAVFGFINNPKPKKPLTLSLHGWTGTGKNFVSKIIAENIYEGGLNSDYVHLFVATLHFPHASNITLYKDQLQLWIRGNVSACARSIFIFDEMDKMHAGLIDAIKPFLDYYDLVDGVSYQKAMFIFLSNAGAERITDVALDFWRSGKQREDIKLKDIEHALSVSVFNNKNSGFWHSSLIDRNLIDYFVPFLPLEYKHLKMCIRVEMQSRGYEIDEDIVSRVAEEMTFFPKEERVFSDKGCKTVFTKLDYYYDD
Fibroblast growth factor 2 (Homo sapiens), sequence (P09038 whole entry, looked up): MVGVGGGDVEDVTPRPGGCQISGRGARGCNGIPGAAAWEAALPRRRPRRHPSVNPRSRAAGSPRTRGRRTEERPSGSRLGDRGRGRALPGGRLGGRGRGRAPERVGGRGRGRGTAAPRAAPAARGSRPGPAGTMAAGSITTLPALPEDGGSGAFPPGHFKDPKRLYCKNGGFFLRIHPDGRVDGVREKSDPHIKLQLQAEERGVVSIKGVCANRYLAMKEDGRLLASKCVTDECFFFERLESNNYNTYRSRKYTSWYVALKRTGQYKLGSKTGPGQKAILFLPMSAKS
Luciferin 4-monooxygenase (Photinus pyralis), sequence (P08659 whole entry, looked up): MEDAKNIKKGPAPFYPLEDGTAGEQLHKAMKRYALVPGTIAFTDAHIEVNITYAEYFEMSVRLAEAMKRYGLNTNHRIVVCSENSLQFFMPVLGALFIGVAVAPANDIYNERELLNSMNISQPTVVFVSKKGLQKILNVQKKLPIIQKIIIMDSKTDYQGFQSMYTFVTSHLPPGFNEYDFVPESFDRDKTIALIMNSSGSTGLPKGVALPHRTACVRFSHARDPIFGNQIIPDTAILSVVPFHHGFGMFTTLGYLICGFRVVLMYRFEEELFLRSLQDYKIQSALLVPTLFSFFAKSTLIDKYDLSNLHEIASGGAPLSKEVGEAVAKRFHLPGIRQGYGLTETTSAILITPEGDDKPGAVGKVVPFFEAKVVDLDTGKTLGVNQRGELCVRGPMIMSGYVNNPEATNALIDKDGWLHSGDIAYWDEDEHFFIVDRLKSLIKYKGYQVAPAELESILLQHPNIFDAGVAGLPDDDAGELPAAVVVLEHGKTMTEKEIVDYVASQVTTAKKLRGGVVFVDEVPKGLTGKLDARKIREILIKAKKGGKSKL

As to `CCCCN1CC=CC23O[C@@H]4C=CCCOC(=O)C4[C@H]2C(=O)N(CCO)[C@@H]3C1=O` (stereo not given in full), the composite z-score was -1.17 in assay [1]; -0.513 in assay [2]; -0.634 in assay [3]; 0.213 in assay [4]; 0.407 in assay [5]; 1.79 in assay [6]. The composite z-score is -0.614 with Lefty1; -0.0481 in assay [8]; -0.213 in assay [10]; -0.434 in assay [15]; -0.0405 in assay [16]; -0.856 with Torsin-1A (Homo sapiens) [17]. For the same compound, the composite z-score in the assay with Torsin-1A (Homo sapiens) [18] was -0.508; in assay [19], 1.71. Besides, the z-score is -0.9 in assay [7]; 0.421 (inactive) in assay [9]; 0.142 (inactive) in assay [11]; -0.892 (inactive) in [12]; -1.45 (inactive) in assay [13]; -0.34 (inactive) in assay [14].

With `COC(=O)[C@@]1(Cc2ccc(F)cc2)[C@H]2c3cc(C(=O)N4CCCC4)n(CCc4c[nH]c5cc(F)ccc45)c3C[C@H]2CN1C(=O)c1ccccc1`, the composite z-score in assay [1] stood at 1.43; in assay [2], 1.26; in [3], 1.16; in [4] it was 0.999; in assay [5], 1.13; in [6], 0.296. The composite z-score with Lefty1 came to 0.293; in assay [8], 0.832; in assay [10], 1.43; in [15], 1.12; in [16], 0.0049; in the assay with Torsin-1A (Homo sapiens) [17], 1.2. Moreover, the values for the composite z-score (with Torsin-1A (Homo sapiens) [18]; in assay [19]) were 1.29 and 0.0034, respectively. Further, the z-score in assay [7] is 0.592; in [9], 2.41 (inactive); in [11] it was -2.66 (inactive); in assay [12], 0.449 (inactive); in assay [13] it was 0.197 (inactive); in assay [14] it was 0.654 (inactive).

As for `COCCOC(=O)N1C(=O)[C@@]2(c3cc(C#CCNC(N)=O)ccc31)[C@H](c1ccc(O)cc1)N1[C@H](c3ccccc3)[C@H](c3ccccc3)OC(=O)[C@H]1[C@@H]2C(=O)N1CCc2cc(OC)c(OC)cc2C1`, the composite z-score amounted to 1.24 in [1]; 1.11 in assay [2]; 1.33 in assay [3]; 0.336 in assay [4]; 1.36 in assay [5]; 0.636 in assay [6]. The composite z-score in the assay with Lefty1 was 0.8; in assay [8] it was 0.815; in assay [10] it was 0.0981; in assay [15], 0.468; in [16], -0.0448; with Torsin-1A (Homo sapiens) [17], -0.0669. Moreover, the composite z-score in the assay with Torsin-1A (Homo sapiens) [18] turned out to be 0.148; in [19] it was 0.97. The z-score was -0.683 in assay [7]; -1.45 (inactive) in [9]; -0.483 (inactive) in assay [11]; 0.389 (inactive) in [12]; -0.0515 (inactive) in assay [13]; -0.379 (inactive) in assay [14].

Turning to `CC(C)(C)OC(=O)CC[C@@]1(C(N)=O)N=C(c2ccc(OCCCO)cc2)O[C@@H]1c1ccccc1CN=[N+]=[N-]`, the composite z-score worked out at 3.46 in assay [1]; 1.13 in assay [2]; 0.177 in assay [3]; 0.524 in assay [4]; 1.34 in [5]; 1.34 in assay [6]. The composite z-score is -0.721 in the assay with Lefty1; 0.68 in assay [8]; 1.07 in assay [10]; -0.0644 in [15]; 0.278 in assay [16]; 0.612 with Torsin-1A (Homo sapiens) [17]. In addition, the values for the composite z-score (with Torsin-1A (Homo sapiens) [18]; in [19]) were 1.08 and -0.425, respectively. Further, the z-score in [7] is -0.332; in assay [9] it was -1.79 (inactive); in [11], -0.57 (inactive); in assay [12] it was 0.938 (inactive); in assay [13] it was 0.171 (inactive); in assay [14], 0.638 (inactive).

For the compound `COC(=O)c1ccc(OC)c(/C=C\CC(OC(=O)c2ccncc2)c2ccccc2)c1` (stereo not given), the composite z-score is 0.429 in assay [1]; -0.0099 in assay [2]; -0.111 in [3]; -0.237 in [4]; 1.1 in assay [5]; 1.22 in assay [6]. Besides, the composite z-score is 0.904 with Lefty1; 0.947 in assay [8]; 0.114 in assay [10]; 1.79 in assay [15]; -0.154 in [16]; 0.217 with Torsin-1A (Homo sapiens) [17]. The composite z-score was 0.292 with Torsin-1A (Homo sapiens) [18] and 1.14 in [19]. The z-score in assay [7] was 1.64; in assay [9] it was -1.89 (inactive); in assay [11], -3.7 (inactive); in assay [12], -0.526 (inactive); in [13], 12.5 (active); in assay [14], -1.88 (inactive).
